High-throughput results deposited in PubChem BioAssay by The Scripps Research Institute Molecular Screening Center.
MITF primary: MITF inhibitors, primary screen, biochemical, AlphaScreen, human; Microphthalmia-associated transcription factor (Homo sapiens), O75030; AlphaScreen MITF homodimerization, bead proximity signal; inhibition, % at 2.6 µM; 650,000 tested, 0.91% active; AID 1259374, 2018; in the data active = inhibition above about 50%;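 note: 0% = vehicle wells with protein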
TEAD-YAP inh: TEAD-YAP interaction inhibition, primary screen, TEAD-YAP interaction inhibitor project, luminescence, HEK-TIYL cells. TEAD-Gal4/YAP UAS-luciferase luminescence. inhibition, % at 9.12 µM. 640,000 tested, 1.4% active. AID 1259422, 2018; in the data active = inhibition above about 32%;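 note: 0% = median of test compound wells and 100% = reference inhibitor wells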
GPR151 ag: activators of human GPR151, primary screen, cell-based, PathHunter beta-arrestin, luminescence; G-protein coupled receptor 151 (Homo sapiens), Q8TDV0; PathHunter beta-arrestin GPR151 cells; activation, % at 11.2 µM; 650,000 tested, 1% active; AID 1508602, 2020; in the data active = activation above about 4.9%;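 note: 0% = median of compound wells and 100% = cells with positive control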
Target sequence (Q8TDV0 whole entry, looked up): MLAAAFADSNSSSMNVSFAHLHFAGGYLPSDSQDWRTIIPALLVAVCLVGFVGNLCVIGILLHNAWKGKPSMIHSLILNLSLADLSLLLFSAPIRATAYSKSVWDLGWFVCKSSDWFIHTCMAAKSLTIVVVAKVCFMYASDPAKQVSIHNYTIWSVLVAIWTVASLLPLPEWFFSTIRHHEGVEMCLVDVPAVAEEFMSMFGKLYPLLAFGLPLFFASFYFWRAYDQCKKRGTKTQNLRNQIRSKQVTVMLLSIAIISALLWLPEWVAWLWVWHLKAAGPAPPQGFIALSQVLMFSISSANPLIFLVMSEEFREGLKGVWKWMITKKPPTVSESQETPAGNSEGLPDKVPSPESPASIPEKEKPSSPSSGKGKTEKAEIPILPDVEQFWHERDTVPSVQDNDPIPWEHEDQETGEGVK
FBW7 activator: FBW7 E3 ligase activators, primary screen, biochemical, AlphaScreen, human. F-box/WD repeat-containing protein 7 (Homo sapiens), Q969H0. AlphaScreen FBW7–phospho-cyclin E peptide binding, activator screen. normalized activity (activation), % at 26.1 µM. 650,000 tested, 0.13% active. AID 1259310, 2017; in the data active = normalized activity above about 1.9%;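 note: purified mutant Fbw7 with reduced substrate affinity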
* = called active by the depositor; ! = not active in a repeat. Rows were chosen to be rich in hits. Some 3.5% of all compounds tested hit in one or more screens of this group.

SMILES	MITF primary	TEAD-YAP inh	GPR151 ag	FBW7 activator
CC(C)(C)OC(=O)N1CCC(Nc2ccnc(Cl)n2)CC1	5	35*	1	0
CCc1cc(-c2[nH]ncc2-c2ccc3c(c2)OCCO3)c(O)cc1OC	9	63*	1	0
CC(=O)c1cccc(-c2nc(NC3CCN(Cc4ccccc4)CC3)c3ncn(C(C)C)c3n2)c1	-3	73*	1	0
CN1CCN(CCC(=O)N/N=C/c2ccc(O)cc2O)CC1	-77	1	0	0
O=C(NCCc1ccc(O)cc1)c1cnc(-c2ccccc2)s1	15	-18	1	0
CCOc1ccc(OCC(=O)Nc2nccs2)cc1	3	79*	-8	0
CCC(Sc1nc2n[nH]c(C)c2c(=N)n1-c1cccc(C)c1)C(=O)N(CC)CC (stereo not drawn)	4	39*	0	0
NC(=O)c1ccc(-c2nc(NCc3cccnc3)c3ncn(Cc4ccc(C(F)(F)F)cc4)c3n2)cc1	-4	46*	-1	1
NS(=O)(=O)c1ccc(C(=O)OCc2ccccc2)cc1	0	-17	3	0
O=C(COc1cccc2ccccc12)Nc1ccncc1	6	40*	0	0
COc1cc(C(=O)N/N=C/c2ccc(O)cc2O)cc(OC)c1OC	52*	55*	0	0
C[n+]1c2cc(N)ccc2cc2ccc(N)cc21	52*!	-1	0	0
N/C(=N\OC(=O)c1cccc2ccccc12)c1ccc(Cl)cc1	13	-8	1	2.1*
CCCCn1nnnc1SCC(=O)Nc1cccc(C)c1	21	-7	0	0
COC(=O)c1cn(NC(=O)c2cc([N+](=O)[O-])ccc2F)c(=O)c2ccccc12	-8	87*	0	0
COc1cc(N/C=C(/C#N)c2nc(-c3ccc(OC)c(OC)c3)cs2)c(OC)cc1Cl	-5	-1	3	0
Cc1ccc(Cl)cc1N1CCN(C(=O)CCN2N=C(c3ccccc3)CCC2=O)CC1	4	8	0	0
COc1ccc(OC)c(/C=C2/NC(=O)N(Cc3ccc(Br)cc3)C2=O)c1	-4	3	2	0
C[n+]1c2cc(N)ccc2cc2ccc(N)cc21 (tested in a mixture with another compound)	57*	-14	-3	0
O=C1OCC2=C1C(c1ccc3c(c1)OCO3)Nc1ccc3ccccc3c12 (stereo not drawn)	-8	54*	2	0
Cc1ccc(Nc2nc(N)c3ccccc3n2)cc1C	19	55*	-6	0
O=C(Nc1cc(C(F)(F)F)ccc1N1CCCC1)c1cc([N+](=O)[O-])ccc1Cl	7	86*	-1	0
Cc1nc(SCc2nnc(-c3ccccc3)o2)c(C#N)c(C)c1C	-3	92*	0	0
Cn1cc(-c2ccc3nc(Nc4ccc(-n5cnc(N6CCOCC6)n5)cc4)ncc3c2)cn1	36	-8	0	0
O=C(Cc1ccc(Cl)cc1)Nc1ccc(CN2CCOCC2)cc1	-4	-7	-1	0
SMILES	MITF primary	TEAD-YAP inh	GPR151 ag	FBW7 activator
Cn1nc(CC(=O)Nc2cccc(O)c2)c2ccccc2c1=O	-7	5	1	0
O=C(O)c1ccc(NCc2cccnc2)c(N2C(=O)C3CC=CCC3C2=O)c1 (stereo not drawn)	6	-8	2	0
CSc1nc2sccn2c(=O)c1C(=O)NCC(F)(F)F	20	4	-1	0
CCOc1ccc(NC(=O)c2c(NC(=O)CC)sc3c2CCC(C(C)(C)C)C3)cc1 (stereo not drawn)	12	6	0	0
COC(CNC1CCCc2c1[nH]c1ccc(C)cc21)OC (stereo not drawn)	2	14	0	0
Cc1ccc2c(c1)CC(C(=O)Nc1ccc(-c3cnoc3N)cc1)CO2 (stereo not drawn)	22	14	0	0
COc1ccccc1C(=O)OCC(=O)c1ccc([N+](=O)[O-])cc1	6	-7	-1	0
O=C(CSc1nc2ccccc2c(=O)n1NC(=O)Cc1ccccc1)NCC1CCCO1 (stereo not drawn)	3	-1	0	0
CCc1ccc(CN2CCN(C3CCCC3)CC2)cc1	41	2	0	0
CCOc1ccc(C2Oc3c(cccc3OC)C=C2[N+](=O)[O-])cc1OCC (stereo not drawn)	11	21	-1	0
CC1=C(C(=O)OCCOc2ccccc2)C(c2ccccc2C(F)(F)F)CC(=O)N1 (stereo not drawn)	-9	0	0	1
O=C(N/N=C/c1cccc(O)c1)c1ccc(F)cc1	8	35*	-1	0
COc1ccc(N2CCN(Cc3cc(OC)c(O)c([N+](=O)[O-])c3)CC2)cc1	72*	-9	0	0
Cc1[nH]c2ccccc2c(=O)c1C(=O)/C=C/c1ccccc1	-2	93*	0	0
COc1cccc(Oc2ccc(-c3ccc(Oc4cccc(OC)c4)cc3)cc2)c1	-8	12	-2	0
Nc1nc(-c2cccnc2)nn1C(=O)c1ccc(Cl)cc1	4	-11	-1	0
Cc1ccc(-n2c(SCC(=O)NCc3ccccc3)nc3n[nH]c(C)c3c2=N)cc1C	2	41*	0	0
CN(CC(=O)NCc1ccccn1)S(=O)(=O)c1ccc(F)cc1	10	-1	-1	0
CC1(Cc2cccc(C#N)c2)C(=O)Nc2ccc(-c3cccnc3)cc21 (stereo not drawn)	25	45*	1	0
CC1=C(C#N)C(c2ccc([N+](=O)[O-])cc2)C2=C(CC(c3ccc(Cl)cc3)CC2=O)N1 (stereo not drawn)	-2	14	-2	0
O=C(NC1CC1)c1ccc(-c2nc(NCCOc3ccccc3)c3ncn(-c4ccccc4)c3n2)cc1	4	-2	2	0
Cc1[nH]c2c(NS(=O)(=O)c3ccc4oc(=O)ccc4c3)cccc2c1C	3	-4	0	0
Cc1cnc(Nc2ccc(-n3cnc(N4CCOCC4)n3)cc2)cc1Nc1ccccc1C(N)=O	-6	82*	4	0
O=C(Nc1cccc(O)c1)c1ccc([N+](=O)[O-])cc1Cl	-8	73*	-1	0
CC(C)c1ccc(C(=O)CSc2ncn[nH]2)cc1	4	37*	-2	0
O=C(CSc1cn(CCNC(=O)c2ccccc2)c2ccccc12)NCC1CCCO1 (stereo not drawn)	-18	-6	0	0
COc1cccc(CN2CCN(Cc3ccco3)[C@@H](C)C2)c1	3	2	-1	0
CN(CC(=O)Nc1ccc(F)cc1)S(=O)(=O)c1cccc2cnccc12	-2	21	-2	0
